Test results as given in PubChem BioAssay AID489028 (Sanford-Burnham Center for Chemical Genomics, 2010).
The whole screen tested about 10,000 compounds, of which about 5,600 (56%) were called active. So high a share suggests a set chosen from earlier hits. Only a sample is shown. A number with no mark means an inactive call. Rule as the data show it: active = inhibition above about 40%; inactive = the rest.

molecular target: Protein Mdm4 (Homo sapiens) + E3 ubiquitin-protein ligase Mdm2 (Homo sapiens) (UniProt O15151+Q00987); test: Mdm2-MdmX complex disruptors, retested hits, confirmation, luminescence, single concentration (AID 489028); conditions: Mdm2-MdmX binding, luminescent assay; at 8 µM; active compounds read high
Sequence (O15151 whole entry, looked up): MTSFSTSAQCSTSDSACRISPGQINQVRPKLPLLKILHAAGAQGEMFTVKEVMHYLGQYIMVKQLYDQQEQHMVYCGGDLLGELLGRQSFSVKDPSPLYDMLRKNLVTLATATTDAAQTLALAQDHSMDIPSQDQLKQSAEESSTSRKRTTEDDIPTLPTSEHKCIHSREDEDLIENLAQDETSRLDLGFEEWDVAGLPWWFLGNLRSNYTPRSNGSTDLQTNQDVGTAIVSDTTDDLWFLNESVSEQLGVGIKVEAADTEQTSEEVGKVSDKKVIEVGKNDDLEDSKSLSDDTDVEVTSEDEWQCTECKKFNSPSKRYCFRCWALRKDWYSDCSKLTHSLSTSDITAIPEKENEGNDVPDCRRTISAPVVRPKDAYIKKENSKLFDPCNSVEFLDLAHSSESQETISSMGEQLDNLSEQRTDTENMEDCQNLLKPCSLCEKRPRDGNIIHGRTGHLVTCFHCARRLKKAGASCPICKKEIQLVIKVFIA
Sequence (Q00987 whole entry, looked up): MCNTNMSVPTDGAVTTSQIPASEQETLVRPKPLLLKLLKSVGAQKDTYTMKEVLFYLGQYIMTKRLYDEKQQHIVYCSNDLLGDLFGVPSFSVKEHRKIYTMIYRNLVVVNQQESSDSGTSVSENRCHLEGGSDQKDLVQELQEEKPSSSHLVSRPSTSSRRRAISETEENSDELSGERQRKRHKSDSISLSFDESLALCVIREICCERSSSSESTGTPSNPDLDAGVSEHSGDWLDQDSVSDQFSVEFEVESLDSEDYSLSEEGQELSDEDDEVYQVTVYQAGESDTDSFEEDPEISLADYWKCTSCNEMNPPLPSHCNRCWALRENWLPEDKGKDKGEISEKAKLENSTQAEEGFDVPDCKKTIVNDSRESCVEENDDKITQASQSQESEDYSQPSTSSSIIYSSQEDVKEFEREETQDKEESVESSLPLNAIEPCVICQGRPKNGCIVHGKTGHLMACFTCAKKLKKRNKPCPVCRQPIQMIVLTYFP

Row | Structure (SMILES) | inhibition
1 | Cc1cccc(Nc2ccccc2C(=O)NCc2ccco2)c1C | 43.1% (active)
2 | CC[C@]1(O)CC2CN(CCc3c([nH]c4ccccc34)[C@@](C(=O)OC)(c3cc4c(cc3OC)N(C=O)[C@H]3[C@@](O)(C(=O)OC)[C@H](OC(C)=O)[C@]5(CC)C=CCN6CC[C@]43[C@@H]65)C2)C1 (stereo partly drawn) | 58.4% (active)
3 | CNC[C@H](CC1CCCCC1)NC[C@H](NCCC1CCCC1)[C@H](C)O | 77% (active)
4 | OCCCNc1nccc(-c2cc(Nc3cccc(Cl)c3)ncn2)n1 | 99.8% (active)
5 | CC(=O)Nc1nc(C)c(-c2csc(Nc3ccc(S(N)(=O)=O)cc3)n2)s1 | 44.5% (active)
6 | O=C(COC(=O)/C=C/c1cn(-c2ccccc2)nc1-c1cccnc1)Nc1ccc(Cl)cc1Cl | 18.3%
7 | C#CCOCCOCCOCCNc1nc(N2CCN(C(=O)CCCCCCCCCCNC(=O)[C@H](CCCCN)n3cc(C)nn3)CC2)nc(N2CCN(C(=O)CCCCCCCCCCNC(=O)[C@H](CO)n3cc(CCCSC)nn3)CC2)n1 | 14%
8 | O=C(CSc1cccc2cccnc12)N/N=C/c1cccnc1 | 45% (active)
9 | Cc1ccc(C(=O)NNC(=O)c2cc3cc4ccccc4nc3s2)cc1 | 26.1%
10 | CCOC(=O)c1c(-c2ccc(C)cc2)csc1/N=C(\C)C1=C(O)c2ccccc2C1=O | 28.7%
11 | COc1ccc(/C=C/C(=O)c2ccc(NS(=O)(=O)c3ccc(C)cc3)cc2)cc1O | 38.9%
12 | Cn1cc([N+](=O)[O-])c(C(=O)Nc2cnn(Cc3ccc(F)cc3)c2)n1 | 57.5% (active)
13 | C=CC[C@H](CC(=O)N(CCO)Cc1ccccc1)C(=O)N[C@@H](COC(=O)[C@@H](CC=C)Cc1ccc(F)cc1)Cc1ccccc1 | 1.35%
14 | CSc1nc(N(C)NC(=O)c2cccc(C)c2)c2ccccc2n1 | 57.7% (active)
15 | Cc1ccc(-c2cn3cc(C)ccc3n2)cc1 | 81.3% (active)
16 | CC1(C)CC(N2CCN(C(c3ccccc3)c3ccccc3)CC2)=CC(=[N+]2CCCCC2)C1 | 89.8% (active)
17 | Cc1ccc(-c2nn(C(C)(C)C)c3ncnc(N)c23)cc1 | 67% (active)
18 | COc1cccc(-n2c(SCC(=O)NC3CCCCC3)nc3n[nH]c(C)c3c2=N)c1 | 51.4% (active)
19 | O=C(Nc1ccncc1)c1c(F)cccc1F | 61.9% (active)
20 | Cn1cc(/C=C/c2nc3ccccc3c(=O)n2-c2cccc([N+](=O)[O-])c2)c2ccccc21 | 40.4% (active)

Row | Structure (SMILES) | inhibition
21 | CCCCCCCCCCOC(=O)Cn1c(COc2ccc(C)cc2)[n+](C)c2ccccc21 | 74.3% (active)
22 | COc1ccc(Nc2ncnc3ccc(Br)cc23)c(OC)c1 | 74% (active)
23 | COc1ccc(C(C(=O)NC2CCCCC2)N(C(=O)CCl)c2ccccc2Cl)cc1 (stereo not drawn) | 100% (active)
24 | CCN(CC)CCC(c1ccc2c(c1)OCO2)c1c(OC)cc(OC)c2c(-c3ccccc3)cc(=O)oc12 (stereo not drawn) | 29.8%
25 | Cc1cccc(N(C)C(=O)c2cc3c(=O)[nH]c4ccc(C)cc4c3s2)c1 | 73.5% (active)
26 | NC(=O)c1sc2nc3c(c(-c4ccccc4)c2c1N)CCC3 | 68.7% (active)
27 | CCCC(=O)Nc1ccc(C(=O)N/N=C/c2ccc[nH]2)cc1 | 6.9%
28 | CCCOc1ccccc1C1CC(=O)Nc2cc3c(cc21)OCO3 (stereo not drawn) | 61.9% (active)
29 | Cc1c(C(=O)N/N=C/c2ccccc2)[nH]c2c([N+](=O)[O-])cccc12 | 62.2% (active)
30 | CN(C)CCCN(C(=O)c1ccc(S(=O)(=O)N2CCCCCC2)cc1)c1nc2ccc(Br)cc2s1 | 21.9%
31 | O=C(N/N=C/c1sc(N2CCCCC2)nc1-c1cccs1)c1cccnc1 | 25.3%
32 | CCCCCCc1cc2cc(-c3nnc(-c4ccccc4)o3)c(=O)oc2cc1O | 0.95%
33 | O=[N+]([O-])/C=C/c1ccc2c(ccn2Cc2ccccc2)c1 | 52.9% (active)
34 | CC[C@]1(C(=O)OC)[C@H]2C(=O)N(Cc3ccccc3)C(=O)[C@H]2[C@H]2CN=C(SCc3ccc(Cl)cc3)N21 | 99.7% (active)
35 | CN(C)CC(O)COc1ccc(C(C)(C)c2ccc(OCC(O)CN(C)C)cc2)cc1 (stereo not drawn) | 89.7% (active)
36 | COc1ccc(-c2cn[nH]c2-c2ccc(OC)cc2)cc1 | 63% (active)
37 | O=C(Oc1c(-c2ccco2)oc2ccccc2c1=O)c1cccnc1 | 37.6%
38 | COc1ccc2cc1Oc1ccc(cc1)C[C@H]1c3cc(c(OC)cc3CCN1C)Oc1c(O)c(OC)cc3c1[C@H](C2)N(C)CC3 | 100% (active)
39 | O=C(Cc1csc(Nc2nc(=S)[nH]c3ccccc23)n1)NCCCN1CCN(c2cccc(Cl)c2)CC1 | 5%
40 | Cc1ccc(C)c(N2CCN(C(=O)CCCCCn3c(=S)[nH]c4ccc(N5CCOCC5)cc4c3=O)CC2)c1 | 43.1% (active)

Row | Structure (SMILES) | inhibition
41 | COC(=O)c1sc(-c2ccc(C(C)(C)C)cc2)cc1NC(=O)/C=C/C(=O)O | 52.6% (active)
42 | O=C(/C=C/c1ccc(Cl)cc1)Nc1ccc(Br)cn1 | 13.2%
43 | CCc1nn(-c2cc(Oc3cccc4ccccc34)nc(-c3ccccc3)n2)c(N)c1C#N | 13.9%
44 | Oc1c(CN2CCN(c3ccc(F)cc3)CC2)cc(Cl)c2cccnc12 | 85.5% (active)
45 | Cc1nnnn1/C(=C\c1ccccc1)C(=O)OCC(=O)N1CC2(C)CC1CC(C)(C)C2 (stereo not drawn) | 47.9% (active)
46 | CSc1nc(-c2ccccc2)nc(C(Cl)Cl)n1 | 98.6% (active)
47 | CCc1ccc(-c2cc3c(=O)n(CC(=O)NCCCN4CCN(Cc5ccccc5)CC4)nc(C)n3n2)cc1 | 55.5% (active)
48 | O=C(Nc1nnc(-c2ccccc2)o1)c1cc(-c2cccs2)nc2ccccc12 | 29.7%
49 | CCOc1ccc(-c2cc(C(=O)N/N=C/c3ccc(O)cc3)c3ccccc3n2)cc1 | 76.8% (active)
50 | Cc1cccc(-c2nc3ccc(C(=O)NCCN4CCN(C)CC4)cc3nc2-c2cccc(C)c2)c1 | 28.6%
51 | Oc1c(CN2CCCC2)cc(COCc2ccccc2)c2cccnc12 | 66% (active)
52 | CC(=NCC1CCCO1)c1c(O)[nH]c(=O)[nH]c1=O (stereo not drawn) | 7.4%
53 | O=C(Nc1nnc(-c2ccccc2F)s1)c1ccccc1F | -82.2%
54 | CSc1nnc(NC(=O)c2nc(S(=O)(=O)Cc3ccc(C)cc3)ncc2Cl)s1 | 99% (active)
55 | CCCC(=O)Nc1nc2ccc(NC(=O)c3cccnc3)cc2s1 | 48.4% (active)
56 | O=C(CCNC(=O)c1ccc(Cl)cc1)NC1CCCc2ccccc21 (stereo not drawn) | 57.9% (active)
57 | COc1ccccc1N(CC(=O)N/N=C(\C)c1ccccc1O)S(=O)(=O)c1ccc(C)cc1 | 60.6% (active)
58 | O=C(CSc1nc(Nc2ccccc2)nc(N2CCOCC2)n1)Nc1cc(Cl)ccc1O | 35%
